Experimental data published in PubChem BioAssay (NCATS).
Inconclusive results are not listed. Entries that show only a call come without a potency. Values without a mark were called inactive. Calls of active or inactive are those of the source. Calls follow the shape of the dose curve; as a rule, active = well fitted curve in the direction sought with a large enough effect; inconclusive = small, poorly fitted or top-dose-only effect, or another doubt; inactive = no such curve, though single readings can be large; an effect the other way counts as inactive or inconclusive.

Key:
[1] = target: Cellular tumor antigen p53 (Homo sapiens) (UniProt P04637); assay: Primary qHTS for small molecule compounds that upregulate eGFP-tagged delta133p53alpha (in N-terminal) cells. (AID 2060322); settings: NCI-H358 eGFP-delta133p53alpha fluorescence, 24 h; activation: hits give high values; also: nearly all actives have a fitted effect of over 75% in size; also: potency is read from the fitted curve at half-maximal effect;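 as to activation: cells pre-induced with doxycycline then dosed without doxycycline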
Outline: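 NCI-H358 cells pre-induced 24 h with 10 ng/ml doxycycline for eGFP-delta133p53alpha, plated dox-free and exposed 24 h at 37C to titrated compounds. Fixed, Hoechst-stained; gated GFP peak intensity by laser scanning cytometry, normalized to DMSO (0%) and 57.5 uM 5-azacytidine (100%).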

[2] = target: Aldehyde dehydrogenase, mitochondrial (Homo sapiens) (UniProt P05091); assay: qHTS for Inhibitors of the Aldehyde Dehydrogenase Family (ALDH2) Primary screen (AID 2061308); settings: ALDH2 enzyme inhibition qHTS, 1536-well; series mostly up to 56 µM; also: nearly all actives have a fitted effect of over 55% in size
[3] = target: Retinaldehyde dehydrogenase 3 (Homo sapiens) (UniProt P47895); assay: qHTS for Inhibitors of the Aldehyde Dehydrogenase Family (ALDH1A3) Primary screen (AID 2061315); settings: ALDH inhibition qHTS; series mostly up to 56 µM

Chain of Cellular tumor antigen p53 (Homo sapiens) (P04637 whole entry, looked up): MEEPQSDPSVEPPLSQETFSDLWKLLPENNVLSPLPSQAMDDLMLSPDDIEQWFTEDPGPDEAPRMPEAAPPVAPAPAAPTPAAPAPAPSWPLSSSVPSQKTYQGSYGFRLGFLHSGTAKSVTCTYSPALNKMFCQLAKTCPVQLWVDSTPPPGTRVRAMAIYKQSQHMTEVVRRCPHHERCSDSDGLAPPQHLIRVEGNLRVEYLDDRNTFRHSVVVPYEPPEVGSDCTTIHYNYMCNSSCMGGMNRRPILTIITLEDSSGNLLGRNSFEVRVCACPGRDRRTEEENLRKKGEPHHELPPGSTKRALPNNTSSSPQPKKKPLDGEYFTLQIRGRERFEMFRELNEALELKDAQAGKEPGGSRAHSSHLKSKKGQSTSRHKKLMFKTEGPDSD

CC(C)CC(=O)OC[C@@]1(O)C[C@@]23CC[C@H]4[C@@](C)(CCC[C@@]4(C)C(=O)O)[C@@H]2CC[C@@H]1C3
activation [1]: -13% | Potency [2]: inactive | Potency [3]: inactive

Cc1cc(NC(=O)c2cccc(NC(=O)/C=C/CN(C)C)c2)ccc1Nc1nccc(-c2cccnc2)n1
Potency [1]: 26.9 µM (active) | Potency [2]: inactive | Potency [3]: inactive

C=CC(C)(O)CC/C=C(\C)COC1O[C@H](CO)[C@@H](O)[C@H](O)[C@H]1O (some centres not stated)
activation [1]: -14.5% | Potency [2]: inactive | Potency [3]: inactive

N#Cc1cc(-c2n[nH]c(-c3ccncc3)n2)ccn1
activation [1]: 4.46% | Potency [2]: inactive | Potency [3]: inactive

CC12CCC(OC3OC(CO)C(O)C(OC4OC(CO)C(O)C(O)C4O)C3O)CC1CCC1C2CCC2(C)/C(=C3/COC(=O)C3)CCC12O (configuration not stated)
activation [1]: -3.82% | Potency [2]: inactive | Potency [3]: inactive

C[C@@H]1C(=O)O[C@H](C)[C@H]1C[C@@H](O)[C@](C)(O)[C@H]1CC[C@@]2(O)C3=CC(=O)[C@@H]4C[C@@H](O)[C@@H](O)C[C@]4(C)C3CC[C@]12C (some centres not stated)
activation [1]: -5.36% | Potency [2]: inactive | Potency [3]: inactive

CCOC(=O)C1=Cc2ccc(C(F)(F)C(F)(F)F)cc2N=C(N)C1
activation [1]: -1.79% | Potency [2]: inactive | Potency [3]: inactive

C/C=C(\C)C(=O)O[C@H]1C=CC(=O)O[C@H]1/C=C/[C@@H](O)[C@H](C)O
Potency [1]: 26.9 µM (active) | Potency [2]: inactive | Potency [3]: inactive

CC#CCn1c(N2CCCC(N)C2)nc2c1c(=O)n(Cc1nc(C)c3ccccc3n1)c(=O)n2C (configuration not stated)
activation [1]: 5.67% | Potency [2]: inactive | Potency [3]: inactive
